Compound activity (PubChem BioAssay)
Rows were chosen to be rich in hits. Some 21% of all compounds tested hit in one or more screens of this group.
DT40 TDP1 CPT: DT40-hTDP1 cell growth loss with CPT | AID 686979 | chicken DT40 Tdp1-/-;hTDP1 cells + 20 nM CPT, ATP luminescence, 48 h | 12% of 420,000 active | Potency, µM (doses to about 46.2 µM), for the others: top-dose activity change, negative = growth inhibition, actives largely listed as inhibitors; also: potency is read from the fitted curve at half-maximal effect; nearly all actives have a fitted effect of over 55% in size
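Cell growth measured by CellTiter-Glo luminescence after a minimum 48 h, 37 C compound exposure with 20 nM CPT in Tdp1-knockout DT40 cells stably expressing hTDP1, seeded 400/well; qHTS titration format.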
VP16 counter: Gal4-VP16 reporter inhibition counter-screen. Drosophila S2 Gal4-VP16 UAS-luciferase, luminescence, 20 h. Potency, µM (titrated, usually from 53.6 µM), for the others: top-dose activity, negative = inhibition, most hits filed as inhibitors. 3.5% of 310,000 active;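 also: Gal4-VP16 expression switched on by copper sulfate through the metallothionein promoter; potency is read from the fitted curve at half-maximal effect; nearly all actives have a fitted effect of over 50% in size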
ELG1 DNA repair: blocks ELG1-dependent DNA repair in HEK293T cells | AID 504467 | 2.3% of 330,000 active | Potency, µM (highest dose often 46.1 µM), for inactives: at the top dose activity change, negative = inhibition, actives largely listed as inhibitors | HEK293T ELG1-luciferase reporter, luminescence, 16 h; DNA damage induced by 5-fluorouridine; also: potency is read from the fitted curve at half-maximal effect; nearly all actives have a fitted effect of over 55% in size
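DMSO vehicle served as the neutral condition. Each well held 2,000 cells given 5-fluorouridine plus compound; after 16 hr at 37 °C/5% CO2, ONE-Glo was added and luciferase measured 30 min later.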
DT40 TDP1 no CPT: qHTS for Inhibitors of human tyrosyl-DNA phosphodiesterase 1 (TDP1): qHTS in cells in absence of CPT; 15% of 420,000 active; DT40 Tdp1-/- hTDP1 cells, no CPT, ATP luminescence, 48 h; Potency, µM (titrated, usually from 46.2 µM), inactives show at the highest dose activity change, negative = growth inhibition, hits mostly inhibitors; also: potency is read from the fitted curve at half-maximal effect; nearly all actives have a fitted effect of over 55% in size
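Compound effects on proliferation are scored in DT40 Tdp1-/-;hTDP1 cells in the absence of CPT. ATP levels (CellTiter-Glo luminescence) are recorded after a ≥48 hr, 37 °C incubation.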
RORgamma inh: ROR gamma (mouse) transcription inhibition. P51450. Drosophila S2 Gal4-RORgamma UAS-luciferase reporter, 20 h. Potency, µM (highest dose often 53.6 µM), for the others: at the top dose activity change, negative = inhibition, hits mostly inhibitors. 5.4% of 310,000 active. AID 2551; also: potency is read from the fitted curve at half-maximal effect; nearly all actives have a fitted effect of over 60% in size
Target sequence (P51450 whole entry, looked up, the tested form may be a part): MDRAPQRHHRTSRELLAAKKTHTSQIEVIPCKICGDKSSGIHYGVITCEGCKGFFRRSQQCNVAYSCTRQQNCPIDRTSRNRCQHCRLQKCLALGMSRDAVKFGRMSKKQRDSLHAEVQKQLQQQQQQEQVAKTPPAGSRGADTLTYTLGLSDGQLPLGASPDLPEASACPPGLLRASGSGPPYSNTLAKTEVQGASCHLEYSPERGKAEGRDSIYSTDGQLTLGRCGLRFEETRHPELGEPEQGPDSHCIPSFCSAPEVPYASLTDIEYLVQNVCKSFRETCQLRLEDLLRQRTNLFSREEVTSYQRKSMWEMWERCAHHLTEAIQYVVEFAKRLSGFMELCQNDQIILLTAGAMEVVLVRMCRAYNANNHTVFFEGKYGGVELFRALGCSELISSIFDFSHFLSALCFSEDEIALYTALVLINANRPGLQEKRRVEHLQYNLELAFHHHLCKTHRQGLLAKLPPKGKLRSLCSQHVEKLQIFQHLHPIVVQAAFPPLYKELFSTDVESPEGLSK
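Drosophila Schneider cells stably carrying a metallothionein-driven Gal4 DBD–ROR gamma fusion and a UAS-Photinus luciferase reporter were exposed to compound for 1 hr, then induced with copper sulfate (700 uM final) for 20 hr at ambient temperature before luminescence reading.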
IL1B secr inh: inflammasome signaling inhibition, IL-1 beta readout; THP-1 LPS/ATP IL-1B secretion, AlphaLISA, 16 h; stronger effect = lower value; activity change, % at 57.5 µM; 4.7% of 360,000 active; AID 743279; in the data active = activity change below about -50%; inconclusive = mostly about -30% to -49%
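Secreted IL-1B measured by AlphaLISA bead assay after 16 h compound exposure of THP-1 cells; compounds (final up to 57.5 uM) added 1 h before LPS (250 ng/mL) and ATP (1.25 mM) stimulation; lower signal means less secretion.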
* = called active by the depositor; ? = inconclusive; . = no result given; [ ] = another dose, or the depositor's remark. Unless noted, calls follow the shape of the dose curve; as a rule, active = well fitted curve in the direction sought with a large enough effect; inconclusive = small, poorly fitted or top-dose-only effect, or another doubt; inactive = no such curve, though single readings can be large; an effect the other way counts as inactive or inconclusive. % is scaled to controls: 0 for no effect and ±100 for the full control effect.

SMILES	DT40 TDP1 CPT	VP16 counter	ELG1 DNA repair	DT40 TDP1 no CPT	RORgamma inh	IL1B secr inh
O=C(CCCn1c(SCc2cccc([N+](=O)[O-])c2)nc2ccccc2c1=O)NCC1CCCO1 (stereo unspecified)	?	-3%	0%	23µM*	?	?
CCOC(=O)Cn1c(=O)c2c(nc(N3CCOCC3)n2Cc2ccccc2)n(C)c1=O	?	.	.	16µM*	.	.
Cc1cn(C)c(CC(=O)N2CCN(c3cccc(C(F)(F)F)c3)CC2)c1C(=O)O	13µM*	.	.	?	.	.
CCC(C(=O)Nc1cc(F)ccc1F)n1nc(C)c2c(C)n(-c3ccc(C)cc3)nc2c1=O (stereo unspecified)	15µM*	0%	?	16µM*	0%	-9
COC(=O)c1c(C)oc2ccc(N(C(=O)c3ccncc3)S(=O)(=O)c3ccc(C)cc3C)cc12	2.6µM*	4.5µM*	?	4.1µM*	?	?
O=c1cc(-c2ccccc2F)nc(-c2ccccc2F)o1	-19%	5%	12%	-16%	-5%[10 µM]	0
Cc1ccc(C)c(N(C(=O)c2snc(C(N)=O)c2N)C(C(=O)NCC2CCCO2)c2cccs2)c1 (stereo unspecified)	7.3µM*	6%	-18%	8.2µM*	25%	28
COC(=O)COc1ccc(/C=N/NC(=O)CN(c2ccccc2OC)S(=O)(=O)c2ccccc2)cc1	?	1%	22%	?	1%	-96*
CCCCC(=O)Nc1ccc(C(=O)Nc2ccc(S(=O)(=O)Nc3nccc(C)n3)cc2)cc1	-23%	3%	0%	10%	36%	16
Cc1cccc2c(=O)[nH]c3c(-c4nc(-c5ccc(Cl)cc5)cs4)c(O)cn3c12	4µM*	.	.	7.1µM*	.	.
COc1cccc(CC(=O)Nc2ccc(F)c(S(=O)(=O)N3CCOCC3)c2)c1	-16%	.	.	-4%	.	-4
Cc1cc(C)cc(-n2c(C)nc3cc(C(=O)NCc4ccc(F)cc4)ccc32)c1	?	.	.	15µM*	.	.
Cc1cccc(NC(=S)Nc2cccc3ccccc23)c1	?	8.9µM*	1%	-10%	7.1µM*	20
COc1ccc(Cl)cc1NC(=O)CN(c1ccccc1)S(=O)(=O)N(C)C	29µM*	-4%	.	18µM*	3%	-10
COc1ccc(-n2nnc(-c3nc(-c4cccs4)no3)c2N)cc1OC	12%	.	.	-7%	.	.
CCOC(=O)C1(C)CCCCCN1C(=O)c1ccc(N(C)C)cc1 (stereo unspecified)	?	.	.	21µM*	.	2
CCc1ccc(CN(C)C(=O)CC2C(=O)NCCN2Cc2ccoc2)cc1 (stereo unspecified)	-12%	23%	11%	-24%	28%	-14
c1ccc(Nc2nc3ccccc3o2)cc1	-25%	?	?	-8%	?	18
CCc1ccc(NC(=O)CCCN2C(=S)NC(C)(C)CC2C)cc1 (stereo unspecified)	12%	?	17%	?	4.5µM*	3
COc1cccc2c1C(=N)c1c(O)c3c(c(O)c1C2=O)CC(O)(C(C)=O)CC3OC1CC(N)C(O)C(C)O1 (stereo unspecified)	0.16µM*	.	.	0.18µM*	.	-102*
CCOC(=O)C1CCN(c2ncnc3c2c(-c2ccccc2)cn3-c2ccccc2)CC1	?	-11%	?	23µM*	33%	-21
Cc1c(C(=O)N(Cc2cccc(F)c2)C2CCS(=O)(=O)C2)oc2cc(Br)ccc12 (stereo unspecified)	?	.	.	18µM*	.	.
O=c1cc(CSc2nc(NCc3ccc(Cl)cc3)c3ccccc3n2)nc2ccc(Cl)cn12	2%	.	.	-13%	.	23
COc1ccc(CNCC(O)(c2ccc(Cl)cc2)c2ccc(Cl)cc2)cc1OC	15µM*	?	5%	6.5µM*	-127%	?
CNC(=S)N/N=C(\C)c1ccc(-n2ccnc2)cc1	-3%	?	?	4%	8.9µM*	-11
SMILES	DT40 TDP1 CPT	VP16 counter	ELG1 DNA repair	DT40 TDP1 no CPT	RORgamma inh	IL1B secr inh
COc1ccc(CNC(=S)Nc2ccc(F)c(Cl)c2)cc1	?	?	17%	?	7.1µM*	-22
CCOc1ccc(C(=O)Nc2cccc(NC(=O)c3cccs3)c2)cc1[N+](=O)[O-]	?	-2%	?	18µM*	38%	-25
COc1cc(F)ccc1-c1csc(C(NC(C)=O)c2cccc(F)c2)n1 (stereo unspecified)	?	.	.	?	.	-15
Fc1ccc(-c2nnc(-n3nnc4ccccc43)c3ccccc23)cc1	?	.	.	12µM*	.	-21
CCC(=O)CC(NC(=O)OC)c1ccc(F)cc1 (stereo unspecified)	.	-8%[10 µM]	.	.	8%[10 µM]	.
Cc1ccc(N=c2ssnc2Cl)cc1	5.8µM*	?	?	3.7µM*	13µM*	-17
Cc1ccc(-n2nc3c(=O)n(CC(=O)NC(C)CCc4ccccc4)nc(C)c3c2C)cc1 (stereo unspecified)	?	-8%	0.65µM*	23µM*	3%	19
COc1ccccc1OCc1ccc(C(=O)Nc2cc(OC)c(OC)c(OC)c2)o1	?	-10%	?	?	11%	?
O=C(CCC(=O)c1cccs1)NCCc1ccc(F)cc1	0%	.	0%	-13%	.	31
O=C(Nc1ccc(F)cc1)c1ccc2c(=O)n3c(nc2c1)CCCCC3	?	?	?	16µM*	33%	-14
CCCn1c(C)nc2c(NCCN(C)C)nc(C)nc21	.	2%	.	.	-3%	.
Cc1cccc(C)c1N1C(=O)c2ccccc2NC(=O)C1C(=O)NCCc1ccccc1 (stereo unspecified)	-17%	.	.	-14%	.	16
COCc1cc(=O)c2ccccc2o1	-17%	.	11%	-5%	.	5
Cc1ccc(C2C=C(c3ccccc3)Nc3ncnn32)cc1 (stereo unspecified)	?	.	.	?	.	-21
COc1ccc(NS(=O)(=O)c2cc(C(=O)N(C)CCc3ccccn3)ccc2Cl)cc1	-2%	.	.	-2%	.	17
O=C(NCC1CCCCC1)c1ccc2nc([C@@H]3O[C@H](CO)[C@@H](O)[C@H]3O)[nH]c2c1	8%	.	.	20%	.	33
Nc1ccccc1C(=O)/C=C\c1ccc2c(c1)OCO2	.	-1%[10 µM]	.	.	20%[10 µM]	.
